# Screening data deposited in PubChem by Broad Institute.
# INS-1E GSIS act – GLuc luminescence reporter in INS-1E cells, primary screen for activators of glucose-dependent secretion of insulin; actives 0.61% (n = 370,000); activation, % at 16.6 µM; INS-1E GLuc reporter insulin secretion, 2-3 h;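 active = lowest replicate activation of at least 40%, so every replicate reaches that level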
# MLL AF4-AF9 inh – inhibitors of AF4 peptide binding to AF9, primary screen, biochemical, AlphaScreen, biotin-AF4 peptide, FLAG-AF9, single point | inhibition, % at 10 µM | Protein AF-9 (Homo sapiens), P42568 | actives 0.47% (n = 350,000);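 active = every replicate reaching a set inhibition limit, whatever the replicate mean, cut at about 25% in these data; inconclusive = mean inhibition reaches that limit but some replicates miss it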
# Target sequence (P42568 whole entry, looked up): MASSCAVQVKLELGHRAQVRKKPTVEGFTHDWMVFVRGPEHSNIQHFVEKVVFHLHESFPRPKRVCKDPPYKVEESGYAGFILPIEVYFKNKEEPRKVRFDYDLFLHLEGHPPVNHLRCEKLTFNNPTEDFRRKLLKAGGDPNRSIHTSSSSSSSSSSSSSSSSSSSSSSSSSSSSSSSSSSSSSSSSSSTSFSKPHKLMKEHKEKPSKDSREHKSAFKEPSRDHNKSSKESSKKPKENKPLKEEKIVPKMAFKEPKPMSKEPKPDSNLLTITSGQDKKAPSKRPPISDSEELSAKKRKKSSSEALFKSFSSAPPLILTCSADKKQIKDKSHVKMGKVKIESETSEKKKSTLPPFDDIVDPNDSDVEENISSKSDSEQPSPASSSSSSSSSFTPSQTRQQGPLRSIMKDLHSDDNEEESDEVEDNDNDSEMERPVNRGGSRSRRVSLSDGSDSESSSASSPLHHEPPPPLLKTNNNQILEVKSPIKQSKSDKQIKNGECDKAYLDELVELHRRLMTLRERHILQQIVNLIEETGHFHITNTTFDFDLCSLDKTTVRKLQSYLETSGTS
# NSD2 HMT inh – NSD2 histone methyltransferase inhibitors, primary screen, biochemical, AlphaScreen, single concentration, set 2; inhibition, % at 12.5 µM; NSD2 peptide methylation, 120 min; Histone-lysine N-methyltransferase NSD2 (Homo sapiens), O96028; actives 0.54% (n = 310,000); in the data active = inhibition above about 50%
# PGC1a acetyl inh – inhibitors of PGC1a acetylation signal, primary screen, cell-based, U2OS, AlphaScreen, inhibitor mode; AlphaScreen anti-acetyl-lysine; with virally co-expressed GCN5 acetyltransferase; inhibition, % at 15.6 µM; actives 0.17% (n = 350,000);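 active = every replicate shows inhibition of at least 40%; inconclusive = mean inhibition at least 40% but some replicate below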
# HIV Env fusion – inhibitors of HIV-1 Env-driven cell-cell fusion, primary screen, HeLa-JRFL effector, CEM21 target cells, luciferase; inhibition, % at 12.3 µM; actives 1.1% (n = 360,000); AID 651610, 2012;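 active = mean replicate inhibition score of at least 50 and every replicate individually at or above 50; inconclusive = only one of the two criteria met; inactive = mean below 50 and not all replicates reaching 50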
# Alpha artifact – AlphaScreen signal interference with preloaded methylated product, dose response, artefact control for NSD2 inhibitor project, biochemical, cherry-picked samples. AlphaScreen artifact counterscreen, preloaded methylated H4 peptide. AC35, µM (series often up to 10 µM). shares compounds with NSD2 HMT inh. actives 9.4% (n = 1,500); call rule not given here
# Numbers stand for hits; . = inactive; ? = inconclusive; / = not tested or not shown. Hits are enriched below; roughly 2.1% of the tested compounds scored in any of these assays.
SMILES,INS-1E GSIS act,MLL AF4-AF9 inh,NSD2 HMT inh,PGC1a acetyl inh,HIV Env fusion,Alpha artifact
COc1ccccc1N1CCN(S(=O)(=O)CCNC(=O)c2ccc(Br)o2)CC1,.,.,75.6,.,.,.
O=C(Cc1ccccc1F)Nc1nc(-c2cccs2)cs1,/,/,.,.,.,/
NS(=O)(=O)c1ccc(N/N=C/c2ccc(O)c(O)c2O)c([N+](=O)[O-])c1,.,.,73,.,.,.
COc1ccc(Cc2nnc(NC(=O)C3CC(=O)N(c4ccc(OC)cc4)C3)s2)cc1 (centres undefined),.,.,73,/,.,.
CC1Oc2ccc(C#N)cc2N(Cc2cccc(F)c2)C1=O (centres undefined),.,.,55.1,.,.,.
COc1ccc(NC(=O)Nc2ccc3c(c2)C(=O)N([C@H](C)CO)C[C@@H](C)[C@@H](CN(C)C)O3)cc1,.,.,/,.,/,/
Cc1cc(C(=O)COC(=O)c2n[nH]c3ccccc23)c(C)n1C,/,/,71.0,/,.,.
COCC(=O)Nc1ccc2c(c1)C(=O)N(C)C[C@H](OC)[C@H](C)CN(Cc1ccncc1)[C@H](C)CO2,.,.,/,.,.,/
COc1cccc(CN2C(=O)C(C)N(C(=O)c3c(F)cccc3F)c3ccccc32)c1 (centres undefined),.,.,104.2,.,.,.
CC(=O)Nc1ccc(S(=O)(=O)NCCSCc2ccc(Cl)cc2Cl)cc1,/,/,50.1,.,?,.
Cc1nc(Nc2nc3ccccc3o2)nc(C)c1C,.,.,.,/,.,/
CSCCC(NC(=O)c1ccccc1Cl)C(=O)NCC(c1ccc(F)cc1)N1CCOCC1 (centres undefined),.,.,140.7,/,.,.
CC1=CCC2C(=O)N(c3cccc(C(=O)N(C)C4CCCCC4)c3)C(=O)C2C1 (centres undefined),/,/,88.6,.,.,.
CCN1C(=O)[C@H]2[C@H]3CN=C(SCC4CC4)N3[C@@](Cc3ccccc3)(C(=O)OC)[C@H]2C1=O,.,.,/,/,.,/
Nc1c2c(=O)oc(-c3ccccc3)cc2nn1-c1ccccc1,/,/,126.3,.,.,.
Cc1nnc(N/N=C\c2ccc(-c3ccccc3[N+](=O)[O-])o2)n1N,.,.,93,/,.,.
O=C(O)c1ccccc1C(=O)NNc1ccc(F)cc1F,.,.,.,/,?,/
COc1ccc2[nH]c3c(NCCN(C(C)C)C(C)C)ncnc3c2c1,/,/,.,.,/,/
COc1ccc(N=c2scc(C)n2CCCN2CCCC2=O)cc1,.,.,151.3,.,.,.
CCc1ccc(-n2cccc2/C=C2/C(=N)N3C(=NC2=O)SN=C3S(C)(=O)=O)cc1,.,/,88.8,/,.,.
COc1ccc2c(c1)CCc1c(C(=O)Nc3ccc(OC)c(OC)c3)noc1-2,/,/,.,/,.,/
Cc1nnc(NC(=O)C2CCCC2)s1,.,.,.,.,.,/
COc1cccc(/C=C2\N=C(SC)SC2=O)c1OC,/,/,98.7,.,.,.
Cc1[nH][nH]c(=O)c1C(c1ccc(-c2ccc(C(=O)O)cc2)o1)c1c(C)[nH][nH]c1=O,.,.,89,.,.,.
COc1ccc(-c2ccc(C(c3c(C)[nH][nH]c3=O)c3c(C)[nH][nH]c3=O)o2)c([N+](=O)[O-])c1,.,.,124,.,.,.
SMILES,INS-1E GSIS act,MLL AF4-AF9 inh,NSD2 HMT inh,PGC1a acetyl inh,HIV Env fusion,Alpha artifact
CSc1ccc(CN2C(=O)C(C)Sc3ccc(C(C)=O)cc32)cc1 (centres undefined),/,.,.,.,.,/
O=C1[C@H]2[C@@H](c3ccc(Cl)cc3)N3C(=O)N(c4cccc(Cl)c4)C(=O)[C@@]3(Cc3ccc(Cl)cc3)[C@H]2C(=O)N1C1CCCCC1,.,.,/,/,.,/
O=C(O)CN1C(=O)/C(=C\c2cccc(OCc3ccc(F)cc3)c2)SC1=S,.,.,54,.,.,.
Cc1nc(Nc2ccc(O)cc2)c2c3c(sc2n1)CCCC3,.,.,.,.,.,/
C[C@H]1CN([C@@H](C)CO)C(=O)c2cc(N(C)C)ccc2O[C@@H]1CN(C)Cc1ccc2c(c1)OCO2,.,.,/,.,.,/
COc1cccc2cc(C(=O)NCCN3CCOCC3)c(=O)oc12,.,.,.,/,.,/
COc1cccc(CNC(=S)Nc2ccc(Cl)cc2C)c1,.,.,75,/,.,.
CC1C(=O)N(Cc2ccccc2F)c2ccccc2N1C(=O)c1c(F)cccc1F (centres undefined),.,.,.,.,.,/
COc1ccc(CNC(=O)C(c2ccccc2F)N(C(=O)c2csnn2)C2CC2)cc1 (centres undefined),.,.,.,.,.,/
COCCn1c2nc(=O)n(-c3ccccc3)c(=O)c-2nc2ccccc21,.,.,50,/,.,.
COc1ccc(NC(=O)c2cc3n(n2)C(C(F)(F)F)CC(c2ccc4c(c2)OCO4)N3)cc1OC (centres undefined),/,/,/,.,/,/
COc1ccc(NC(=O)CSc2nc3nc(-c4cccs4)cc(C(F)(F)F)c3c(=O)[nH]2)c(OC)c1,.,/,.,.,.,/
CC(=O)c1ccc(-n2c(-c3cc(-c4ccco4)[nH]n3)n[nH]c2=S)cc1,/,/,58.8,.,/,.
CCNC(=O)C1CCCN(C(=O)c2ccccc2OC(F)(F)F)CC1 (centres undefined),.,.,60.3,.,/,.
CCOc1cccc(Oc2ncccc2C(=O)/C(C#N)=C/N(C)C)c1,.,/,.,.,.,/
Cc1cccc(/C=N/NC(=O)C(C)Nc2cccc3ccccc23)n1 (centres undefined),/,/,103,.,/,.
O=C(NCc1csc(-c2ccccc2)n1)c1ccco1,/,/,.,.,/,/
O=C(NC1CCCC1)C(c1ccc(F)cc1)N(Cc1ccccc1)C(=O)c1csnn1 (centres undefined),.,.,.,/,.,/
CCn1c(SCC(=O)N2CCCCC2)nc2c1c(=O)n(C)c(=O)n2C,.,.,69.4,.,.,.
Cc1nnc(N/N=C/c2ccccc2O)n1N,.,.,101,/,.,.
Cc1[nH][nH]c(=O)c1C(c1ccc(-c2ccc(F)cc2)o1)c1c(C)[nH][nH]c1=O,.,.,156,.,.,.
COc1ccccc1CNS(=O)(=O)c1cc2c3c(c1)C(C)C(=O)N3CCC2 (centres undefined),.,.,.,.,.,/
Cc1cccc(NS(=O)(=O)c2ccc(-c3ccc(=O)[nH]n3)o2)c1,.,.,.,.,.,/
Cc1c(CC(=O)O)c(=O)oc2c(C)c(OCc3ccccc3)ccc12,.,.,.,.,.,/
O=C(NC[C@@H]1[C@@H](c2ccccc2)[C@@H](CO)N1C(=O)C1CC1)NC1CCCC1,.,.,/,.,/,/
SMILES,INS-1E GSIS act,MLL AF4-AF9 inh,NSD2 HMT inh,PGC1a acetyl inh,HIV Env fusion,Alpha artifact
Cn1c(CSCc2ccccc2)nnc1SCC(=O)Nc1nccs1,/,/,120.1,.,.,.
O=C(COc1ccc(-n2cnnn2)cc1)Nc1ccc(F)cc1,/,.,.,.,.,/
CC(=O)Nc1ccc2c(c1)n(C)c(=O)n2C,/,/,.,.,.,/
CCCCn1c(NS(=O)(=O)c2ccc(C)cc2)c(S(=O)(=O)c2ccccc2)c2nc3ccccc3nc21,.,.,127,.,.,.
CN1c2cccc3cccc(c23)N(C)C1(C)C,/,/,94.5,.,.,.
COc1cccc(CNc2cccc3cccnc23)c1O,.,/,50.3,.,.,.
Cc1onc(-c2ccccc2)c1C(=O)NC(=S)NNC(=O)c1ccccc1O,.,.,.,/,.,/
